We go through seven sequences from article PMC7862700, “An all-to-all approach to the identification of sequence-specific readers for epigenetic DNA modifications on cytosine”.

Experiment in all cases: DAPPL (digital affinity profiling via proximity ligation, sequencing); 10 mM Tris-HCl pH 7.5, 50 mM NaCl, 1 mM DTT, 4% glycerol, room temperature, 30 min; GST-TFs on glutathione beads, 16-mer random dsDNA library, 0.1% formaldehyde crosslink after washing; high values mean tight binding
For one assay, the target named is T1, FEV (Homo sapiens, UniProt Q99581 1-238).
T1 sequence: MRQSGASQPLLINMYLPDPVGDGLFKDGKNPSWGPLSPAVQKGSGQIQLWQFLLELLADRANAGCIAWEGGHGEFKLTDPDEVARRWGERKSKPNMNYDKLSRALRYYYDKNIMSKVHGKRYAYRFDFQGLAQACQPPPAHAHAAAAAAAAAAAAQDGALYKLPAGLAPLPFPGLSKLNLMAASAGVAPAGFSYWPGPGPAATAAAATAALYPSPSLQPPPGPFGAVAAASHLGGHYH
To be noted: protein: recombinant; tags: N-terminal GST; dsDNA, one strand shown. In a few lines:
(§1)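 Human transcription factors fused to GST were expressed in yeast, captured on glutathione beads, given DNA barcodes and pooled with a GST-only negative control. Pools were incubated with 200 nmole of a 16-mer random double-stranded DNA library in Tris/NaCl/DTT/glycerol buffer at room temperature for 30 min. They were then washed, crosslinked with 0.1% formaldehyde, proximity-ligated (BsaI/T4 ligase, 1 h, 37 °C), PCR-amplified and sequenced on an Illumina NextSeq500. Binding signal is each 6-mer's read frequency for a factor divided by its frequency for the GST control.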

The target in another assay is ETV5 (Homo sapiens, UniProt P41161 1-510). To be noted: protein: recombinant; tags: N-terminal GST; dsDNA, one strand shown. In a few lines: as §1
The target in another assay is HSF1 (Homo sapiens, UniProt Q00613 1-529). To be noted: protein: recombinant; tags: N-terminal GST; chain copies: 3; dsDNA, one strand shown. The procedure, abridged: as §1
In the next assay the target is T2, SPIC (Homo sapiens, UniProt Q8N5J4 1-248).
T2 sequence: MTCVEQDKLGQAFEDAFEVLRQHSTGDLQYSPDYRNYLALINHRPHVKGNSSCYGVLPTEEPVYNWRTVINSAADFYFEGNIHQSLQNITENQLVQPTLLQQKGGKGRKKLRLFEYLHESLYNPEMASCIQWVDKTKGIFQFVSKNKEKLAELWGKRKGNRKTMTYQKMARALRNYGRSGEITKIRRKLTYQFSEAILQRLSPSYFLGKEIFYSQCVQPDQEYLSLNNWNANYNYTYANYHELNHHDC
To be noted: protein: recombinant; tags: N-terminal GST; dsDNA, one strand shown. The procedure, abridged: as §1

The target in a further assay is ELF4 (Homo sapiens, UniProt Q99607 1-663). To be noted: protein: recombinant; tags: N-terminal GST; dsDNA, one strand shown. The procedure, abridged: as §1
The target in another assay is T3, ELK4 (Homo sapiens, UniProt P28324-2 1-405).
T3 sequence: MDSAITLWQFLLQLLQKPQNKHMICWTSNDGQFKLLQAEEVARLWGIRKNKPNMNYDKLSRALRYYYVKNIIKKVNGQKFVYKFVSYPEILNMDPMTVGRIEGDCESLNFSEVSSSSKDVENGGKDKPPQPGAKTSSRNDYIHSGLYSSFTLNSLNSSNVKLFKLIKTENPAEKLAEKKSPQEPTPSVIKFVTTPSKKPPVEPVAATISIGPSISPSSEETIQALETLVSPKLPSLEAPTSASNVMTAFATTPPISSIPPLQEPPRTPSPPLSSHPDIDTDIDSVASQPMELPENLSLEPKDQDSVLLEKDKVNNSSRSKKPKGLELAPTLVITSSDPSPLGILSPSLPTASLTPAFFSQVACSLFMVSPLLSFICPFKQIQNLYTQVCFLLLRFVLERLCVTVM
To be noted: protein: recombinant; tags: N-terminal GST; dsDNA, one strand shown. The procedure, abridged:
as §1

For a further assay, the target named is T4, ETV2 (Homo sapiens, UniProt O00321 1-342).
T4 sequence: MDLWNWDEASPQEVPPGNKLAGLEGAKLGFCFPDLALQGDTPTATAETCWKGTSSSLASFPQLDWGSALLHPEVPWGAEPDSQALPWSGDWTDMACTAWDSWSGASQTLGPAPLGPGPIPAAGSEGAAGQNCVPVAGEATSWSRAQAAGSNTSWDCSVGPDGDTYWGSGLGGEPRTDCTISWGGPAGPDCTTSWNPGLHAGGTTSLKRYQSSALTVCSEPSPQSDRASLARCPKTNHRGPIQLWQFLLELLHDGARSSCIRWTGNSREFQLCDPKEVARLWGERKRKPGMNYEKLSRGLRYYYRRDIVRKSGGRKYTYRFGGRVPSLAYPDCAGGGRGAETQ
To be noted: protein: recombinant; tags: N-terminal GST; dsDNA, one strand shown. In a few lines:
as §1

The target of another assay is T5, ELF3 (Homo sapiens, UniProt P78545 1-371).
T5 sequence: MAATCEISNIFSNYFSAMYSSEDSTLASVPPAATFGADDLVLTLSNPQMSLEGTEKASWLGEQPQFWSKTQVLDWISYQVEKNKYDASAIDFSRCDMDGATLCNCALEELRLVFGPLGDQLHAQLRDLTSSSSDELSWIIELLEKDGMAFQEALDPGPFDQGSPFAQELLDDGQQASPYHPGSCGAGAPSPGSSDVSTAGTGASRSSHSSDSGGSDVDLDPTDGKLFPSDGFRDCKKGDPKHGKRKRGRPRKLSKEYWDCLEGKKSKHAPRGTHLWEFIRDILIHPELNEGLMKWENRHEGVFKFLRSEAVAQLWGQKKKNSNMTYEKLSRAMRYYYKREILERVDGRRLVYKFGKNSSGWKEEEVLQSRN
To be noted: protein: recombinant; tags: N-terminal GST; dsDNA, one strand shown. The procedure, abridged: as §1

A further assay has as its target CRX (Homo sapiens, UniProt O43186 1-299). To be noted: protein: recombinant; tags: N-terminal GST; dsDNA, one strand shown. The procedure, abridged:
as §1

The next assay has as its target ETV1 (Homo sapiens, UniProt P50549 1-477). To be noted: protein: recombinant; tags: N-terminal GST; dsDNA, one strand shown. The procedure, abridged:
as §1

ELF4, sequence (Q99607 whole entry): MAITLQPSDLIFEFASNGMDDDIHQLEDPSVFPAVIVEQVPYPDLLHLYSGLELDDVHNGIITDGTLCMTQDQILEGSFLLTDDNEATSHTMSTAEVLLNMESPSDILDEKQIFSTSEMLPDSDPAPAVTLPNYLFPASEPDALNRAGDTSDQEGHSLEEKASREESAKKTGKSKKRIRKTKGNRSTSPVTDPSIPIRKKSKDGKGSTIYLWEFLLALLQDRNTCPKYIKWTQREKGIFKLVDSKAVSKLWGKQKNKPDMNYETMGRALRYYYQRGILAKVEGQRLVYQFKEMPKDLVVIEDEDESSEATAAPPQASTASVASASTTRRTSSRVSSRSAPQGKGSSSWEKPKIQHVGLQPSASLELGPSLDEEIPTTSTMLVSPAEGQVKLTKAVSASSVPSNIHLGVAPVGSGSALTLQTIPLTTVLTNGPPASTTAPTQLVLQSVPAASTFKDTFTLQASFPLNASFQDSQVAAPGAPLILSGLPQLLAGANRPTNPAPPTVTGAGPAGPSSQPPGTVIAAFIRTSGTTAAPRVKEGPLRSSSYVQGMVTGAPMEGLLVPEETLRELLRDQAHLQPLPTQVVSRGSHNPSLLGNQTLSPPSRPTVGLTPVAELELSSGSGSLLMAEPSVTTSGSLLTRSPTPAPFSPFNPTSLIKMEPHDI
ETV1, sequence (P50549 whole entry): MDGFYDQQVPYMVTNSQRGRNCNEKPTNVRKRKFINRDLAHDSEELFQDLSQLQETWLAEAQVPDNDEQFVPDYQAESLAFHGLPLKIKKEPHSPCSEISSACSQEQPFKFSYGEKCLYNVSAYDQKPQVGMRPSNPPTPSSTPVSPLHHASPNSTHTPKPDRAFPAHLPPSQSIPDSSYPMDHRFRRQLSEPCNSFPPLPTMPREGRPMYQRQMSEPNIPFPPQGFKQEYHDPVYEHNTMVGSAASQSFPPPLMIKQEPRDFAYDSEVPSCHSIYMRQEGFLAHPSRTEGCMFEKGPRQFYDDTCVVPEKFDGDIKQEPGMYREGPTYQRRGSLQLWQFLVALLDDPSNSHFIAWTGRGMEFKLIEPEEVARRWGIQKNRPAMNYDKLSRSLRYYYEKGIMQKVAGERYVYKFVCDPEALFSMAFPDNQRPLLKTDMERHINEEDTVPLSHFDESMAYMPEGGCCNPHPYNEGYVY
CRX, sequence (O43186 whole entry): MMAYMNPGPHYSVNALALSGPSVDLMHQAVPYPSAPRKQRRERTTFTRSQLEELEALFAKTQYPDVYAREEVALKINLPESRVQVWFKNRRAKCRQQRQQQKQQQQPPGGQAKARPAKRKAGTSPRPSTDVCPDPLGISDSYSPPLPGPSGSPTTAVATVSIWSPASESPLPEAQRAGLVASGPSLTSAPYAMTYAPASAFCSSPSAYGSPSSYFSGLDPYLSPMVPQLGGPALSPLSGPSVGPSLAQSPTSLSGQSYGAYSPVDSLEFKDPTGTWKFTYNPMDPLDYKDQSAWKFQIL
ETV5, sequence (P41161 whole entry): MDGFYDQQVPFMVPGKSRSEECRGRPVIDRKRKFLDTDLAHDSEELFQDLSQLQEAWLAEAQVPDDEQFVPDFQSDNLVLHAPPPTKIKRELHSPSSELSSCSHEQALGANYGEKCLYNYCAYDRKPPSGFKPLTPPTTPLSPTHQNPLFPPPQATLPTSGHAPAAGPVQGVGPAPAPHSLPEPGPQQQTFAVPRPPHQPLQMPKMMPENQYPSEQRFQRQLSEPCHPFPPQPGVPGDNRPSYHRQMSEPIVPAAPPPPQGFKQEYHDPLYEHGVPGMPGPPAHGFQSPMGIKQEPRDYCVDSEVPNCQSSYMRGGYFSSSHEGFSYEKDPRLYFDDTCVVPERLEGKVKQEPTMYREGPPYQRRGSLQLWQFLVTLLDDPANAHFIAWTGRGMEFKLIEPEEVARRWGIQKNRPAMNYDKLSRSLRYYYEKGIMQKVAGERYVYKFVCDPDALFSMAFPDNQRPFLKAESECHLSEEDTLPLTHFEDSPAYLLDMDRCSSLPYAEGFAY
HSF1, sequence (Q00613 whole entry): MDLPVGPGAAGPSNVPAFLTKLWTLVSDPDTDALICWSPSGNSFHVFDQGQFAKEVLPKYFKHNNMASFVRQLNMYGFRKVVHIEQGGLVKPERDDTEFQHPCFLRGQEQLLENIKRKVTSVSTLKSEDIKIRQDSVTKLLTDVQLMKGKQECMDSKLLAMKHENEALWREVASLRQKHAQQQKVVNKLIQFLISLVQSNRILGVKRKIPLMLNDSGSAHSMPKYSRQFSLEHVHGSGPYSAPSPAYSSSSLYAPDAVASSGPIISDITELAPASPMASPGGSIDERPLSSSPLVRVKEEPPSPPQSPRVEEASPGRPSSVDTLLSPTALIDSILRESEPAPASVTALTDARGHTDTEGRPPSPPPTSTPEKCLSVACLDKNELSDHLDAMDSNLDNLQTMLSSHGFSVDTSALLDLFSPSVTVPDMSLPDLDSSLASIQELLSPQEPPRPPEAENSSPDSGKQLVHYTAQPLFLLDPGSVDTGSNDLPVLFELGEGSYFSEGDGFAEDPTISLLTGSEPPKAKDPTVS

Consider CAACTA, for which the binding signal with FEV is 1.27 fold enrichment (6-mer frequency, TF over GST control); with ETV5 it was 1.26 fold enrichment (6-mer frequency, TF over GST control); in the assay with HSF1 it was 1.2 fold enrichment (6-mer frequency, TF over GST control); with SPIC it was 1.22 fold enrichment (6-mer frequency, TF over GST control); with ELF4 it was 1.31 fold enrichment (6-mer frequency, TF over GST control); with ELK4 it was 1.24 fold enrichment (6-mer frequency, TF over GST control). For the same sequence, the binding signal was 1.18 fold enrichment (6-mer frequency, TF over GST control) with ETV2; 1.32 fold enrichment (6-mer frequency, TF over GST control) with ELF3; 1.24 fold enrichment (6-mer frequency, TF over GST control) with CRX; 1.24 fold enrichment (6-mer frequency, TF over GST control) with ETV1.

On to TCCCAG, for which the binding signal in the assay with FEV was 1.08 fold enrichment (6-mer frequency, TF over GST control); with ETV5, 1.06 fold enrichment (6-mer frequency, TF over GST control); with HSF1 it was 1.16 fold enrichment (6-mer frequency, TF over GST control); in the assay with SPIC it was 1.01 fold enrichment (6-mer frequency, TF over GST control); with ELF4, 1.15 fold enrichment (6-mer frequency, TF over GST control); in the assay with ELK4, 1.25 fold enrichment (6-mer frequency, TF over GST control). Moreover, the binding signal with ETV2 is 1.02 fold enrichment (6-mer frequency, TF over GST control); in the assay with ELF3 it was 1.14 fold enrichment (6-mer frequency, TF over GST control); in the assay with CRX, 1.19 fold enrichment (6-mer frequency, TF over GST control).

For the sequence TATCGC, the binding signal is 1.17 fold enrichment (6-mer frequency, TF over GST control) in the assay with FEV; 1.13 fold enrichment (6-mer frequency, TF over GST control) with ETV5; 1.22 fold enrichment (6-mer frequency, TF over GST control) in the assay with HSF1; 1.21 fold enrichment (6-mer frequency, TF over GST control) in the assay with SPIC; 1.23 fold enrichment (6-mer frequency, TF over GST control) with ELF4; 1.3 fold enrichment (6-mer frequency, TF over GST control) in the assay with ELK4. The binding signal is 1.07 fold enrichment (6-mer frequency, TF over GST control) with ETV2; 1.1 fold enrichment (6-mer frequency, TF over GST control) in the assay with ELF3; 1.41 fold enrichment (6-mer frequency, TF over GST control) with CRX; 1.22 fold enrichment (6-mer frequency, TF over GST control) with ETV1.

As for AGTTAA, the binding signal with FEV is 1.05 fold enrichment (6-mer frequency, TF over GST control); in the assay with ETV5, 1.1 fold enrichment (6-mer frequency, TF over GST control); with HSF1 it was 1.15 fold enrichment (6-mer frequency, TF over GST control); with SPIC, 1.05 fold enrichment (6-mer frequency, TF over GST control); in the assay with ELF4, 1.15 fold enrichment (6-mer frequency, TF over GST control); in the assay with ELK4, 1.15 fold enrichment (6-mer frequency, TF over GST control). Further, the binding signal is 1.2 fold enrichment (6-mer frequency, TF over GST control) in the assay with ETV2; 1.09 fold enrichment (6-mer frequency, TF over GST control) with ELF3; 1.51 fold enrichment (6-mer frequency, TF over GST control) in the assay with CRX.

With TGGTAG, the binding signal with ETV5 was 1.07 fold enrichment (6-mer frequency, TF over GST control); with HSF1, 1.06 fold enrichment (6-mer frequency, TF over GST control); with SPIC, 1.08 fold enrichment (6-mer frequency, TF over GST control); with ELF4, 1.11 fold enrichment (6-mer frequency, TF over GST control); in the assay with ELK4, 1.37 fold enrichment (6-mer frequency, TF over GST control); with ETV2, 1.04 fold enrichment (6-mer frequency, TF over GST control). Moreover, the binding signal is 1.13 fold enrichment (6-mer frequency, TF over GST control) in the assay with ELF3 and 1.05 fold enrichment (6-mer frequency, TF over GST control) in the assay with ETV1.

With GCTCAT, the binding signal was 1.2 fold enrichment (6-mer frequency, TF over GST control) in the assay with FEV; 1.19 fold enrichment (6-mer frequency, TF over GST control) with ETV5; 1.15 fold enrichment (6-mer frequency, TF over GST control) with HSF1; 1.32 fold enrichment (6-mer frequency, TF over GST control) with SPIC; 1.18 fold enrichment (6-mer frequency, TF over GST control) with ELF4; 1.3 fold enrichment (6-mer frequency, TF over GST control) with ELK4. Besides, the binding signal was 1.39 fold enrichment (6-mer frequency, TF over GST control) with ETV2; 1.34 fold enrichment (6-mer frequency, TF over GST control) with ELF3; 1.35 fold enrichment (6-mer frequency, TF over GST control) with CRX; 1.22 fold enrichment (6-mer frequency, TF over GST control) with ETV1.

With ACCGAA, the binding signal in the assay with FEV is 1.05 fold enrichment (6-mer frequency, TF over GST control); in the assay with ETV5 it was 1.06 fold enrichment (6-mer frequency, TF over GST control); with HSF1, 1.25 fold enrichment (6-mer frequency, TF over GST control); in the assay with SPIC, 1.12 fold enrichment (6-mer frequency, TF over GST control); in the assay with ELF4 it was 1.03 fold enrichment (6-mer frequency, TF over GST control); with ELK4 it was 1.06 fold enrichment (6-mer frequency, TF over GST control). In addition, the binding signal with ETV2 is 1.19 fold enrichment (6-mer frequency, TF over GST control); with ELF3, 1.11 fold enrichment (6-mer frequency, TF over GST control); with CRX, 1.08 fold enrichment (6-mer frequency, TF over GST control); with ETV1, 1.05 fold enrichment (6-mer frequency, TF over GST control).
